# Test results published in PubChem BioAssay (NCATS).
# Calls of active or inactive are those of the source. The call rests on the fitted dose curve; in most records, active means well fitted inhibition curve with a large enough effect; inconclusive means small, poorly fitted or top-dose-only effect; inactive means flat fitted curve, though single readings scatter.
# Molecular target: DNA dC->dU-editing enzyme APOBEC-3G (Homo sapiens) (UniProt Q9HC16)
# Experiment: qHTS for inhibitors of Vif-A3G interactions: Validation (AID 588379)
# Details: Vif-A3G protein interaction assay; series mostly up to 46.1 µM
# Source text: The recent discovery and characterization of host restriction factors, which provide a potent defense to invading retroviruses, has provided new targets for antiviral drug development. APOBEC3G (A3G) and APOBEC3F (A3F) are potent cytidine deaminases that block HIV-1 replication; HIV-1 expresses the Vif protein, which counteracts A3G and A3F by binding to them and inducing their proteasomal degradation.
# The Vif-A3G and Vif-A3F interactions provide two potential targets for development of small molecules which can interfere with the ability of Vif to degrade A3G or A3F. […] To identify inhibitors that can interfere with Vif mediated degradation of A3G and A3F, we have developed Hela cell lines that stably express A3G or A3F tagged with eYFP at the C-terminal end (A3G-eYFP or A3F-eYFP, respectively) and Vif. In the absence of an inhibitor, Vif induces degradation of A3G-eYFP and A3F-eYFP, and the cells are not fluorescent. In the presence of an inhibitor, it is expected that Vif will be unable to degrade A3G-eYFP and/or A3F-eYFP, resulting in an increase in yellow fluorescence. In this assays Vif A3G was screened against the Molecular Library Small Molecile Repository (MLSMR).
# NIH Chemical Genomics Center [NCGC]
# NIH Molecular Libraries Probe Centers Network [MLPCN]
# Assay Submitter (PI): Vinay Pathak, National Cancer Institute
# 5 uL of 700 cells/well of A3G-YFP cells are dispensed into black, clear bottom plates. The plates are incubated overnight at 37 deg C. 23 nL of compounds are added by pintool. The plates are incubated overnight at 37 deg C and then read on the TTP Acumen (Ex 488/ Em 500-530).
# DNA dC->dU-editing enzyme APOBEC-3G (Homo sapiens), sequence (Q9HC16 whole entry, looked up): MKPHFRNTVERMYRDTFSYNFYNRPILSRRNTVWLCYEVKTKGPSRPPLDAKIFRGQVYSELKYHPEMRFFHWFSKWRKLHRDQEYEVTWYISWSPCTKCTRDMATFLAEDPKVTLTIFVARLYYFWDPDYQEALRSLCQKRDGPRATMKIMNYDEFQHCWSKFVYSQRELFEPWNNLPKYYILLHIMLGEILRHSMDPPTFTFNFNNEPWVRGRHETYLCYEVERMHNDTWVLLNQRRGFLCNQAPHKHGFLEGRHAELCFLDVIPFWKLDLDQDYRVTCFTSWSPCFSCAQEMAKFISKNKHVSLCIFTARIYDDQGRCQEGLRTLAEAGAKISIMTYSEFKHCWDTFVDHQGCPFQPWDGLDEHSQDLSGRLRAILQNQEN
row,Compound,outcome
1,COc1ccc(-c2oc3ccc(C)cc3c(=O)c2O)cc1OC,inactive
2,COC1/C=C/OC2(C)Oc3c(C)c(O)c4c(O)c(c(/C=N/N5CCN(C)CC5)c(O)c4c3C2=O)NC(=O)/C(C)=C/C=C/C(C)C(O)C(C)C(O)C(C)C(OC(C)=O)C1C (stereo not drawn),inactive
3,O=c1ccc2cc3ccoc3cc2o1,inactive
4,COc1ccc(C2OCC3(COC(C)=O)C(C)C=C(C)C2C3C)cc1 (stereo not drawn),inactive
5,CC(C)=CCCC(C)CCO (stereo not drawn),inactive
6,COc1ccc(/C=C/C(=O)c2cccs2)c(OC)c1,inactive
7,C=C1CCC(O)C/C1=C\C=C1/CCCC2(C)C1CCC2C(C)/C=C/C(C)C(C)C (stereo not drawn),inactive
8,C=C1CCC(O)C/C1=C\C=C1/CCCC2(C)C1CCC2C(C)CCCC(C)C (stereo not drawn),inactive
9,CC(C)=CCc1c(O)cc(O)c2c1O[C@H](c1ccccc1)CC2=O,inactive
10,COc1cc2cc(Oc3ccc4ccc(=O)oc4c3)c(=O)oc2cc1O,inactive
11,O=c1cc(-c2cccc(O)c2)oc2c(O)c(O)ccc12,inactive
12,COc1cc2cc3c4c(cc(OC)c(OC)c4c2cc1OC)CCN3C,inactive
13,COc1c2ccoc2cc2oc(=O)ccc12,inactive
